Drawing on PubChem BioAssay (NCI), this text covers growth inhibition for 8 compounds.

The experiment can be described thus: NCI Yeast Anticancer Drug Screen. Data for the wt1 strain (AID 149).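 Also: 0% = growth of vehicle-treated wt1 cultures.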 The note with it: S. cerevisiae wt1 strain (SPY 50644) growth inhibition, stronger effect = higher value. Here is the method: Growth inhibition of yeast strains with defined genetic alterations is measured as a screen for potential anti-cancer activity. Selected strains with alterations in DNA damage repair or cell cycle control were exposed to compounds and growth inhibition was measured relative to vehicle treated controls. The strain used in this assay is wt1

Molecules are shown by their SMILES. About 79,000 compounds went through this panel and 15% of them were active in at least one assay; those are over-represented in the sample as a whole. A number with no mark means an inactive call. Calls of active or inactive are those of the source. Rule as the data show it: active = growth inhibition above about 70%; inactive = the rest.

For the compound `Nc1nc(N)c(-c2ccc(Cl)c(Cl)c2)c(CP(Cl)(Cl)(Cl)Br)n1`, the growth inhibition (at 1.2 µM) is 9%; the growth inhibition (at 3.7 µM) is 16%; the growth inhibition (at 11.0 µM) was 45%; the growth inhibition (at 33.0 µM) is 55%; the growth inhibition (at 100.0 µM) was 48%.
For the compound `CC1=C2C(=C[C@@](C)(CO)[C@@H]2O)C(=O)[C@](C)(O)C12CC2`, the growth inhibition was 1% (at 1.2 µM); -1% (at 3.7 µM); 0% (at 11.0 µM); 0% (at 33.0 µM); 25% (at 100.0 µM).
For `CSC(=Nc1ccccc1)N(c1ccccc1)c1nc(=[N+](C)C)ss1`, the growth inhibition (at 1.2 µM) was -2%; the growth inhibition (at 3.7 µM) was 7%; the growth inhibition (at 11.0 µM) was 54%; the growth inhibition (at 33.0 µM) is 93% (active); the growth inhibition (at 100.0 µM) is 98% (active).
In the same order, the values of `O=c1oc2ccccc2c(O)c1C(c1ccc2c(c1)Cc1ccccc1-2)c1c(O)c2ccccc2oc1=O` are -16%, -5%, 5%, 53% and 97% (active).
Take `CCCCCCCCCCCCCCCCP(=O)(O)OP(=O)(O)OCC1OC(n2ccc(N)nc2=O)C(O)C1O` (stereo not given): the growth inhibition by setting is: (at 1.2 µM) 3%; (at 3.7 µM) 4%; (at 11.0 µM) 6%; (at 33.0 µM) 3%; (at 100.0 µM) 3%.
Take `O=S(=O)(O)/C(=C\c1ccccc1)c1ccccc1` (tested in a mixture with another compound): the growth inhibition (at 1.2 µM) was 1%; the growth inhibition (at 3.7 µM) was 0%; the growth inhibition (at 11.0 µM) was 1%; the growth inhibition (at 33.0 µM) is 0%; the growth inhibition (at 100.0 µM) was -1%.
In the case of `O=C(c1ccccc1)C1C(c2ccccc2[N+](=O)[O-])N1C1CCCCC1` (stereo not given), the growth inhibition (at 1.2 µM) was -1%; the growth inhibition (at 3.7 µM) was 1%; the growth inhibition (at 11.0 µM) was 8%; the growth inhibition (at 33.0 µM) was 41%; the growth inhibition (at 100.0 µM) was 80% (active).
For `CC1(Cl)CC(C)(/C=C/Cl)C(Cl)CC1Cl` (stereo not given), the growth inhibition runs as follows: (at 1.2 µM) 3%; (at 3.7 µM) 3%; (at 11.0 µM) 3%; (at 33.0 µM) 10%; (at 100.0 µM) 35%.
